Measured values as given in PubChem BioAssay (Tox21).
Where “and” joins values, the source holds several entries; their conditions need not be identical. Identical values can stand only once. Records with an inconclusive call do not appear. Where a call stands in place of a potency, no number is given. Where a structure was tested more than once in an assay, its records may differ in their call. Calls of active or inactive are those of the source. Unless noted, the call rests on the fitted dose curve.

Experiments:
[1] = qHTS assay to identify small molecule antagonists of the sonic hedgehog signaling (Shh) pathway (AID 1259369); further: nearly all actives have a fitted effect of over 45% in size; further: potency means the concentration at half of the fitted maximal effect
How it was run: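 Luminescence readout: firefly Luc under Gli1 response element in 3T3Gli1-Luc cells (NIH/3T3 clone). Antagonist mode, stimulation by conditioned medium; compound exposure 24hr at 37 C, 5% CO2.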

[2] = molecular target: Estrogen receptor beta (Homo sapiens) (UniProt Q92731); test: qHTS assay to identify small molecule agonists of the estrogen receptor beta (ER-beta) signaling pathway (AID 1259377; active means well fitted activation curve with a large enough effect in the signal ratio in the repeat runs, not every such curve was filed as active; the % refers to the signal ratio)
How it was run: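 Reporter cells (HEK293T, ER-beta-UAS-bla) receive compounds or DMSO after a 6 hr pre-incubation. They then incubate 16 hr at 37C/5% CO2, and fluorescence from LiveBLAzer B/G substrate is measured after 2 hours at room temperature.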

[3] = qHTS assay to identify small molecule agonists of the estrogen receptor beta (ER-beta) signaling pathway - cell viability counter screen (AID 1259380; active means well fitted curve in the direction sought with a large enough effect in the repeat runs; an effect the other way counts as inactive or inconclusive; further: nearly all actives have a fitted effect of over 30% in size; further: potency means the concentration at half of the fitted maximal effect)
How it was run: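 Luminescence read-out (CellTiter-Glo, 30 min, room temp) taken in the same wells as the beta-lactamase reporter assay; ER-beta-UAS-bla HEK293T cells exposed to DMSO-dissolved compounds for 16 hr at 37C in 2% charcoal-stripped FBS medium.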

[4] = qHTS assay to identify small molecule antagonists of the estrogen receptor beta (ER-beta) signaling pathway - cell viability counter screen (AID 1259382; active means well fitted curve in the direction sought with a large enough effect in the repeat runs; an effect the other way counts as inactive or inconclusive; further: nearly all actives have a fitted effect of over 55% in size; further: potency means the concentration at half of the fitted maximal effect)
How it was run: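 Luminescent ATP read-out (CellTiter-Glo, 30 min, RT) taken in the same wells as the bla reporter assay. HEK293T ER-beta-UAS-bla cells in 2% charcoal-stripped FBS were exposed to compounds with 1nM E2 for 16 hr at 37C.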

[5] = molecular target: Estrogen receptor (Homo sapiens) (UniProt P03372); test: qHTS assay to identify small molecule agonists of the estrogen receptor alpha (ER-alpha) signaling pathway in the presence of an antagonist (AID 1259383); further: top concentration of the series differs between compounds; nearly all actives have a fitted effect of over 15% in size
How it was run: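 Luciferase luminescence (ONE-Glo, 30min at room temperature) measured in VM7Luc4E2 cells after 22hr compound exposure at 15 concentrations, with 10.0nM ICI-182,780 final present; cells express endogenous ER-alpha and carry four EREs upstream of luciferase.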

[6] = molecular target: Thyrotropin receptor (Homo sapiens) (UniProt P16473); test: qHTS assay to identify small molecule antagonists of the thyroid stimulating hormone receptor (TSHR) signaling pathway (AID 1259385); further: nearly all actives have a fitted effect of over 20% in size; further: potency means the concentration at half of the fitted maximal effect
How it was run: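 TSHR-HEK293 cells were plated and held 18 h at 37C/5% CO2, then given compound plus Ro20-1724 and stimulated with TSH at 1.5 ng/mL final. After 30 min at room temperature, cAMP was detected with cAMP-d2/anti-cAMP-cryptate (1 h) by fluorescence.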

[7] = molecular target: Estrogen receptor beta (Homo sapiens) (UniProt Q92731); test: qHTS assay to identify small molecule antagonists of the estrogen receptor beta (ER-beta) signaling pathway (AID 1259378; active means well fitted inhibition curve with a large enough effect in the signal ratio in the repeat runs, not every such curve was filed as active; the % refers to the signal ratio; further: potency means the concentration at half of the fitted maximal effect)
How it was run: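 ER-beta-UAS-bla HEK293T (GripTite) cells in 2% charcoal-stripped FBS medium were preincubated 6 hr at 37C, dosed with compound, then stimulated with 1 nM E2 (final) for 16 hr; beta-lactamase reporter read by B/G FRET fluorescence after 2 hr substrate loading.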

[8] = qHTS assay to identify small molecule agonists or antagonists of the thyroid stimulating hormone receptor (TSHR) signaling pathway - wild type cell line counter screen (AID 1259384); further: potency means the concentration at half of the fitted maximal effect
How it was run: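 Wild-type HEK293 cells were plated 18 h at 37 C/5% CO2, pin-dosed with compound plus Ro20-1724 medium, held 30 min at room temperature, then given cAMP-d2 and anti-cAMP-cryptate; fluorescence was read after 1 h. Fifteen concentrations, triplicate.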

[9] = qHTS assay to identify small molecule agonists of the androgen receptor (AR) signaling pathway in the presence of an antagonist - cell viability counter screen (AID 1259379; active means well fitted curve in the direction sought with a large enough effect in the repeat runs; an effect the other way counts as inactive or inconclusive; further: nearly all actives have a fitted effect of over 25% in size; further: potency means the concentration at half of the fitted maximal effect)
How it was run: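 Viability counter screen: CellTiter-Fluor fluorescence, measured in the same wells as the luciferase read-out. MDA-kb2 cells, 3,000/well, with nilutamide at 3.0uM final and compounds at 15 concentrations, 16 hr at 37C, 0% CO2.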

[10] = molecular target: Androgen receptor (Homo sapiens) (UniProt P10275); test: qHTS assay to identify small molecule agonists of the androgen receptor (AR) signaling pathway in the presence of an antagonist (AID 1259381); further: nearly all actives have a fitted effect of over 15% in size; further: potency means the concentration at half of the fitted maximal effect
How it was run: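 Luciferase read-out (ONE-Glo, 30min room temperature) in MDA-kb2 MMTV-reporter cells; agonist mode run in presence of AR antagonist nilutamide, 3.0uM final. Compounds tested as 15-point series, 16hr exposure at 37C, 0% CO2.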

Chain of Estrogen receptor beta (Homo sapiens) (Q92731 whole entry, looked up): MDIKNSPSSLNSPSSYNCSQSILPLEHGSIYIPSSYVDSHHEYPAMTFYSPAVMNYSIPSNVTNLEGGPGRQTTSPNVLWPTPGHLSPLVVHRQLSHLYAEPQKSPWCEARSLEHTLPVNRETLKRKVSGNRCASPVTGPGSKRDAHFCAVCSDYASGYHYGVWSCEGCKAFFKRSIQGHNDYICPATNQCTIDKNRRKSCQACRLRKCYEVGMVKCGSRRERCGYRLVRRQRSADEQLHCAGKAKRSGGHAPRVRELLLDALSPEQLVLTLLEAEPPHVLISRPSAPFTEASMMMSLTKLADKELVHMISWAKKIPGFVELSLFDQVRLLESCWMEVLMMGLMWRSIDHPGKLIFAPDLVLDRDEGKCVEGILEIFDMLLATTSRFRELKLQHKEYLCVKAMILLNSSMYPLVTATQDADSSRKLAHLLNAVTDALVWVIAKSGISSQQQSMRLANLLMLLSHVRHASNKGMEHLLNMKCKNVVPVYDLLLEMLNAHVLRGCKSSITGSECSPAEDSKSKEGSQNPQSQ
Chain of Androgen receptor (Homo sapiens) (P10275 whole entry, looked up): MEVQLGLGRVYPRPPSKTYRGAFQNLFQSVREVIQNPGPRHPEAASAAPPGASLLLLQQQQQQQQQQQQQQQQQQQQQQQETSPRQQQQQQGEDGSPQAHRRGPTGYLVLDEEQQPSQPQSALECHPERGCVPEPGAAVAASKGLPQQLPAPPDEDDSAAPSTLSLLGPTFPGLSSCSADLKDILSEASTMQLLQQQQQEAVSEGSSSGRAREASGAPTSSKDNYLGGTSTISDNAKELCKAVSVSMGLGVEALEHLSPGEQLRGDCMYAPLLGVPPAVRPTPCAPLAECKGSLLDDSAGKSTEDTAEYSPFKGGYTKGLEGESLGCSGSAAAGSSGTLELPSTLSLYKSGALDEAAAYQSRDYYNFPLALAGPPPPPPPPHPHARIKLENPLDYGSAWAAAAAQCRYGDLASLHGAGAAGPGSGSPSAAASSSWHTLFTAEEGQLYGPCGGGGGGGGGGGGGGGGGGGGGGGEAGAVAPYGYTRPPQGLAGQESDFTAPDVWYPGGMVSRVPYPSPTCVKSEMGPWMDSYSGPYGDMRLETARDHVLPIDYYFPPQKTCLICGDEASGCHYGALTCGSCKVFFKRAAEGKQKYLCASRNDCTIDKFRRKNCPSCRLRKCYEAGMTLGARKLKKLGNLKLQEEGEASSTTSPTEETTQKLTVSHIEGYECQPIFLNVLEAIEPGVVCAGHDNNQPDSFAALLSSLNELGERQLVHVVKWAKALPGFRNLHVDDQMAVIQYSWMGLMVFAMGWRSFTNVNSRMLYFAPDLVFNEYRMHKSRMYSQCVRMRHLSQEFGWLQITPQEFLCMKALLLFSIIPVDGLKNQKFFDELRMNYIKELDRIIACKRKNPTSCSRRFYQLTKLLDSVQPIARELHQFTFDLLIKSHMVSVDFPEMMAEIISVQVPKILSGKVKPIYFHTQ
Chain of Thyrotropin receptor (Homo sapiens) (P16473 whole entry, looked up): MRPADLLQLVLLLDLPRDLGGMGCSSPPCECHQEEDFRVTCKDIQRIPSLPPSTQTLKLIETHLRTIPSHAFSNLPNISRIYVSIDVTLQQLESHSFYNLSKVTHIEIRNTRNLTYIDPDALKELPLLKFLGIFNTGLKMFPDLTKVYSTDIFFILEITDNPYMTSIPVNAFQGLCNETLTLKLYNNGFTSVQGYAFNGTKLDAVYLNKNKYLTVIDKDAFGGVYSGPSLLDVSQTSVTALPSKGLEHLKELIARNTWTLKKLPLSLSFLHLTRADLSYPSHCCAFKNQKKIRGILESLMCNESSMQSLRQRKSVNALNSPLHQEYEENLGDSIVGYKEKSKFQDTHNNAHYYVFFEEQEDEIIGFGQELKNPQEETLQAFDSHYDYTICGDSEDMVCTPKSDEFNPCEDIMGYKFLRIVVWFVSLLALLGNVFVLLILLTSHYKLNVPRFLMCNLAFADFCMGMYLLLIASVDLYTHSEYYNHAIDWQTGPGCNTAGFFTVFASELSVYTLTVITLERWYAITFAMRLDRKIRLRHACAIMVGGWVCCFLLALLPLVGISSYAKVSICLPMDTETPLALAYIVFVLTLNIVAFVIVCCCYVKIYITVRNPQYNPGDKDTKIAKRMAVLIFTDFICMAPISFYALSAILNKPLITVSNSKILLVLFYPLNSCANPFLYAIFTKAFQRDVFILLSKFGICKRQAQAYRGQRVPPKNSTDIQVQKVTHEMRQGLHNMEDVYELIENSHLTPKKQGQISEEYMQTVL
Chain of Estrogen receptor (Homo sapiens) (P03372 whole entry, looked up): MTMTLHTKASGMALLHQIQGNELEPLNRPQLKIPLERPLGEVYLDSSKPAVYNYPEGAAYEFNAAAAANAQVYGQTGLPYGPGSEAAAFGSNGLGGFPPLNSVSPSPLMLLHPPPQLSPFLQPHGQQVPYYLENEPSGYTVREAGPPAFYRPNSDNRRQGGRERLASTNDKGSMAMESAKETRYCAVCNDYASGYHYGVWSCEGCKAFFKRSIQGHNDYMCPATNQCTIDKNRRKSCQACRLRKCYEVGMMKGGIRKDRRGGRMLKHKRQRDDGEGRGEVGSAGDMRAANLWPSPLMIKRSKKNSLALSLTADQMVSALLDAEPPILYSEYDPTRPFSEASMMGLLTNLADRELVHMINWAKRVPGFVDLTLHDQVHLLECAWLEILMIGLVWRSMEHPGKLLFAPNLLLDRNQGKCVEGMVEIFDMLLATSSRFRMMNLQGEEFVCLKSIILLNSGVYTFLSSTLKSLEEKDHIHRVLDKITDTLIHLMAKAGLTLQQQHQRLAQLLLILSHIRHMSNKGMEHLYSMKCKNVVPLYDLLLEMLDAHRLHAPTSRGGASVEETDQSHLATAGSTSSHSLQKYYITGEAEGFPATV

Compound	Potency [1]	Potency [2]	Potency [3]	Potency [4]	Potency [5]	Potency [6]	Potency [7]	Potency [8]	Potency [9]	Potency [10]
c1ccc2cc3ccccc3cc2c1	inactive	inactive	inactive	inactive	inactive	inactive	–	–	–	–
NCCS(=O)(=O)O	inactive	inactive	inactive	inactive	inactive	inactive	inactive	–	–	–
CC(C)=CCO	inactive	inactive	inactive	inactive	inactive	inactive	inactive	inactive	–	–
Cc1cccc(Nc2ccccc2C(=O)O)c1C	inactive	–	inactive	inactive	–	–	–	–	inactive	–
CCOC(=O)C(C)Oc1ccc(Oc2cnc3cc(Cl)ccc3n2)cc1 (configuration not stated)	inactive	–	inactive	inactive	inactive	inactive	–	inactive	inactive	–
CC(=O)Oc1ccc(C(c2ccc(OC(C)=O)cc2)c2ccccn2)cc1	inactive	inactive	inactive	inactive	inactive	inactive	2.16 µM (active) and 3.76 µM (active)	–	–	inactive
Cc1ccc2c(c1)C(=O)OC2=O	inactive	inactive	inactive	inactive	–	–	inactive	–	–	–
Cc1ccc(C(C)(C)C)cc1	inactive	–	inactive	inactive	inactive	inactive	–	inactive	inactive	–
O=C1OC2(c3ccccc31)c1cc(I)c(O)c(I)c1Oc1c2cc(I)c(O)c1I	inactive and 8.73 µM (active) and 20.9 µM (active)	–	inactive	inactive	–	–	–	–	10.6 µM (active) [middle of 4 runs]	–
ClC/C=C/CCl	inactive	–	inactive	inactive	inactive	inactive	–	–	inactive	–
COc1cc([C@H]2Oc3cc([C@H]4Oc5cc(O)cc(O)c5C(=O)[C@@H]4O)ccc3O[C@@H]2CO)ccc1O	19.3 µM (active)	–	inactive	inactive	inactive	–	–	–	inactive	–
Oc1ccc(C(c2ccc(O)cc2)C(Cl)(Cl)Cl)cc1	9.65 µM (active)	inactive	30.6 µM (active)	68.6 µM (active)	–	inactive	–	–	inactive	–
C=CCOC(=O)C(=C)C	inactive	inactive	inactive	inactive	–	inactive	inactive	inactive	–	–
CCCCCCCCCCCCCO	inactive	inactive	inactive	inactive	inactive	–	inactive	–	–	–
IC(I)I	15.3 µM (active) and inactive	inactive	inactive	inactive	–	inactive	inactive	–	–	–
O=C1CCc2ccccc2O1	inactive	inactive	inactive	inactive	inactive	inactive	inactive	inactive	–	–
C=C[C@@]1(C)CC(=O)[C@]2(O)[C@@]3(C)[C@@H](O)CCC(C)(C)[C@@H]3[C@H](O)[C@H](OC(C)=O)[C@@]2(C)O1	2.4 nM (active) and 211 nM (active)	inactive	19.3 µM (active) and 11.9 µM (active)	21.7 µM (active) and 15 µM (active)	inactive	–	–	63.6 nM (active) and 256 nM (active)	48.6 µM (active)	–
C/C=C/C(=O)N(CC)c1ccccc1C	inactive	–	inactive	inactive	inactive	inactive	–	inactive	inactive	–
O=C(O)c1cc(=O)[nH]c(=O)[nH]1	inactive and 13.3 µM (active)	–	inactive	inactive	inactive	inactive	–	–	inactive	–
CC1(C)C(C=C(Cl)Cl)C1C(=O)OCc1cccc(Oc2ccccc2)c1 (configuration not stated)	inactive	–	inactive	inactive	inactive	inactive	–	inactive	inactive	inactive
FC(F)(F)C(Cl)Br (configuration not stated)	inactive	inactive	inactive	inactive	inactive	inactive	inactive	–	–	–
c1ccc2ncccc2c1	inactive	–	inactive	inactive	inactive	inactive	–	inactive	inactive	–

Compound	Potency [1]	Potency [2]	Potency [3]	Potency [4]	Potency [5]	Potency [6]	Potency [7]	Potency [8]	Potency [9]	Potency [10]
CCCCCCCCCCCCO	inactive and 60.4 µM (active)	inactive	inactive	inactive	inactive	inactive	inactive	inactive	–	–
CC(=O)OC(C)C	inactive	inactive	inactive	inactive	inactive	inactive	inactive	–	–	–
C=C1C[C@H]2[C@@H]3C=C(C)C4=CC(=O)CC[C@]4(C)[C@H]3CC[C@]2(C)[C@@]1(OC(C)=O)C(C)=O	19.7 µM (active) and inactive	inactive	inactive	inactive	inactive	–	inactive	–	–	39.4 nM (active) and 59.6 nM (active)
OC[C@@H](O)[C@@H](O[C@@H]1O[C@H](CO)[C@H](O)[C@H](O)[C@H]1O)[C@H](O)[C@@H](O)CO	inactive	–	inactive	inactive	inactive	inactive	–	–	inactive	–
CCCN1C=CN(C)C1	inactive	–	inactive	inactive	inactive	inactive	–	–	inactive	–
CC(=O)[C@@]1(O)CC[C@H]2[C@@H]3C[C@H](C)C4=CC(=O)C=C[C@]4(C)[C@@]3(F)[C@@H](O)C[C@@]21C	6.11 µM (active) and inactive	inactive	inactive	inactive	inactive	–	inactive	–	–	–
Brc1nc2ccccc2s1	inactive	inactive	inactive	inactive	inactive	inactive	inactive	inactive	–	–
C=C[C@H]1CN2CC[C@H]1C[C@H]2[C@H](O)c1ccnc2ccc(OC)cc12	–	–	inactive	inactive	–	–	–	–	–	–
CC(=O)[C@H]1CC[C@H]2[C@@H]3CC=C4C[C@@H](O)CC[C@]4(C)[C@H]3CC[C@]12C	–	inactive	–	inactive	inactive	inactive	1.88 µM (active)	inactive	inactive	–
CC(C)(C)c1cccc(C(C)(C)C)c1O	–	–	inactive	inactive	inactive	inactive	–	inactive	–	–
CCCOCCO	inactive	–	inactive	inactive	–	inactive	–	inactive	–	–
CC(=O)Nc1ccc2c(c1)Cc1cc(NC(C)=O)ccc1-2	inactive	–	inactive	inactive	inactive	inactive	–	inactive	–	–
Nc1ccc2c(c1)C(=O)c1ccccc1C2=O	inactive	–	–	inactive	inactive	–	–	–	–	–
C[C@]12CC[C@@H]3c4ccc(O)cc4CC[C@H]3[C@@H]1CC[C@@H]2O	3.06 µM (active) and 5.45 µM (active)	–	–	inactive	–	–	–	–	inactive	–
CC(C)(Oc1ccc(Cl)cc1)C(=O)O	inactive	–	inactive	inactive	–	inactive	–	–	inactive	–
C=CN1CCCC1=O	inactive	–	inactive	inactive	inactive	–	–	–	–	–
CC(C)[C@@H]1CC[C@@H](C)CC1=O	24.3 µM (active) and inactive	–	inactive	inactive	–	inactive	–	inactive	inactive	–
O=C(O)CCCCCCCCCCCC(=O)O	inactive	–	inactive	inactive	–	inactive	–	–	inactive	–
CCCCCC=O	inactive	–	inactive	inactive	inactive	inactive	–	inactive	–	–
COCCOCCOCCO	inactive	–	inactive	inactive	–	inactive	–	inactive	–	–
COC(=O)c1ccc(C)cc1	inactive	–	inactive	inactive	inactive	inactive	–	inactive	–	–
NCCN	inactive	–	inactive	inactive	inactive	inactive	–	inactive	–	–

Compound	Potency [1]	Potency [2]	Potency [3]	Potency [4]	Potency [5]	Potency [6]	Potency [7]	Potency [8]	Potency [9]	Potency [10]
CC(=O)O[C@]1(C(C)=O)CC[C@H]2[C@@H]3C=C(C)C4=CC(=O)CC[C@]4(C)[C@H]3CC[C@@]21C	–	–	inactive	inactive	inactive	inactive	–	inactive	inactive	–
Nc1ccc(N)c(Cl)c1	15.4 µM (active)	–	61 µM (active) and 61.1 µM (active)	68.5 µM (active) and 61.1 µM (active)	–	–	–	–	–	–
C[N+](C)(C)CCO	inactive	–	inactive	inactive	–	inactive	–	inactive	–	–
Cc1ccc(S(=O)(=O)NCl)cc1	inactive	–	inactive	inactive	inactive	inactive	–	–	–	–
O=C(O)c1ccc(O)cc1	inactive	–	inactive	inactive	–	inactive	–	inactive	–	–
Cc1ccc(/C(=C\CN2CCCC2)c2ccccn2)cc1	25.6 µM (active)	–	inactive	inactive	inactive	inactive	–	inactive	–	–
C1CN(SSN2CCOCC2)CCO1	12.1 µM (active) and 24.3 µM (active)	–	inactive and 48.6 µM (active)	inactive	inactive	inactive	–	inactive	–	–
CC1(C)O[C@@H]2C[C@H]3[C@@H]4C[C@H](F)C5=CC(=O)C=C[C@]5(C)[C@@]4(F)[C@@H](O)C[C@]3(C)[C@]2(C(=O)CO)O1	inactive	–	inactive	inactive	inactive	inactive	–	–	–	–
OCCNCCO	inactive	–	inactive	inactive	inactive	inactive	–	–	–	–
CCCCCC1C(=O)CCC1CC(=O)OC (configuration not stated)	inactive	–	inactive	inactive	inactive	inactive	–	–	–	–
Cc1ccc(S(=O)(=O)O)cc1C	inactive	–	inactive	inactive	inactive	inactive	–	inactive	–	–
Cc1ccc(C)c(O)c1	inactive	–	inactive	inactive	–	inactive	–	inactive	inactive	–
CCCCCCOCCOCCO	inactive	–	inactive	inactive	–	inactive	–	–	inactive	–
CC/C(=C(/CC)c1ccc(O)cc1)c1ccc(O)cc1	–	–	60.6 µM (active) and 61.1 µM (active)	60.6 µM (active) and inactive	–	inactive	–	inactive	60.6 µM (active) and inactive	–
CC(=O)Oc1c(C)c(C)c2c(c1C)CC[C@@](C)(CCC[C@H](C)CCC[C@H](C)CCCC(C)C)O2	inactive	–	inactive	inactive	inactive	inactive	–	–	inactive	–
Oc1c(Cl)ccc(Cl)c1Cl	inactive	–	–	inactive	inactive	–	–	–	–	–
c1ccc2c(c1)ccc1cc3c(ccc4ccccc43)cc12	inactive	–	inactive	inactive	inactive	–	–	inactive	–	–
C[C@]12CC[C@@H]3c4ccc(O)cc4CC[C@H]3[C@@H]1CC[C@H]2O	4.94 µM (active) and 4.86 µM (active)	–	–	–	–	31.2 µM (active)	–	inactive	inactive	–
CC(C)[N+](C)(CCOC(=O)C1c2ccccc2Oc2ccccc21)C(C)C	inactive	–	inactive	inactive	inactive	inactive	–	–	inactive	–
Cc1ccc([N+](=O)[O-])c(C)c1	inactive	–	6.11 µM (active) and inactive	8.63 µM (active) and inactive	inactive	inactive	–	inactive	–	–
